Records with an inconclusive call do not appear. Unmarked numbers belong to inactive results. Calls of active or inactive are those of the source. The call rests on the fitted dose curve; in most records, active means well fitted cell-killing curve with a large enough effect; inconclusive means small, poorly fitted or top-dose-only effect, or effect the other way; inactive means no such curve, though single readings can be large or run the other way.
Assay: Viability qHTS for spleen associated tyrosine kinase inhibitor (SYKi) naive MV4-11 cells (AID 1963823); further: nearly all actives have a fitted effect of over 40% in size
Details: MV4-11 AML viability, CellTiter-Glo luminescence, 72 h; series mostly up to 45 µM; viability (% of control): at the top concentration
Method in brief: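 Read-out: CellTiter-Glo luminescence. Exposure: 72 hr, 37 C, 5% CO2, 95% humidity. Cells: MV4-11 without SYK inhibitor history, 500/well, qHTS format.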
Potency means the concentration at half of the fitted maximal effect.

Row | Structure (SMILES) | viability (% of control) | Potency
1 | COC(=O)C1C(c2ccc(O)cc2)C(C(=O)O)C1c1ccc(O)cc1 (stereo not drawn) | 65.8% | 
2 | OCC1=CC[C@@H]2C=CO[C@@H](O[C@@H]3O[C@H](CO)[C@@H](O)[C@H](O)[C@H]3O)[C@H]12 | 85.7% | 
3 | Cc1cn(C2C[C@H](O)[C@@H](CO)O2)c(=O)[nH]c1=O (stereo partly drawn) | 92.7% | 
4 | COC(=O)C[C@@H]1C(C(=O)O)=CO[C@@H](O[C@@H]2O[C@H](CO)[C@@H](O)[C@H](O)[C@H]2O)/C1=C\COC(=O)/C=C\c1ccccc1 | 57% [at 17.3 µM] | 
5 | O=S(=O)(O)c1ccc(Nc2ncnc3c2ncn3[C@@H]2O[C@H](CO)[C@@H](O)[C@H]2O)cc1 | 78.3% | 
6 | CC(C)(O)/C=C/CC(C)(O)C1C(O)CC2(C)C3CCC4C(C)(C)C(=O)CCC4(C)C3CCC12C (stereo not drawn) | 56.5% [at 17.3 µM] | 
7 | CC1CCCC(O)CC(=O)c2c(O)cc(O)cc2CC(=O)O1 (stereo not drawn) |  | 3.21 µM (active)
8 | COc1ccc(CCN(C)CCCC(C#N)(c2cc(OC)c(OC)c(OC)c2)C(C)C)cc1OC (stereo not drawn) |  | 23.7 µM (active)
9 | CC(=O)C12OC(C)(C)OC1CC1C3CCC4=CC(=O)C=CC4(C)C3(F)C(O)CC12C (stereo not drawn) | 121% | 
10 | O=C(O)C(Cc1ccccc1)NC(=O)C1CCCN1 (stereo not drawn) | 77.2% | 
11 | C[C@H]1CC(=O)C2=C(C1)C(O)C(O)[C@@]1(O)[C@H]2C(=O)c2cccc(O)c2[C@@H]1O (stereo partly drawn) | 65.5% | 
12 | CC[C@@H]([C@H](C)O)n1ncn(-c2ccc(N3CCN(c4ccc(OC[C@@H]5CO[C@@](Cn6cncn6)(c6ccc(F)cc6F)C5)cc4)CC3)cc2)c1=O |  | 11.9 µM (active)
13 | COc1c(Nc2ncc(Cl)c(N[C@H]3[C@@H](C(N)=O)[C@@H]4C=C[C@H]3C4)n2)ccc2c1CC[C@@H](N1CCOCC1)CC2 |  | 0.231 µM (active)

Source: PubChem BioAssay (NCATS)
